Data from the supplement of paper PMC10105736.
Unmarked numbers belong to inactive results.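 Rule for the calls: active = MAPPIT score above the 99th percentile of random reference set scores in the same batch; inactive = at or below it.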

Assays:
Test in all cases: MAPPIT interaction score (arbitrary units); higher = stronger binary interaction signal, active = hit call of the paper
[1] = target: Jupiter; details: MAPPIT configuration: N-N; pair source set: DPIM
[2] = target: Pfdn2; details: MAPPIT configuration: N-N; pair source set: Lit-BM-16
[3] = target: Kaz; details: MAPPIT configuration: N-N; pair source set: Curagen_low_conf
[4] = target: LRR; details: pair source set: RRS
[5] = target: LTV1; details: MAPPIT configuration: N-N; pair source set: screen_1
[6] = target: Lac; details: pair source set: Lit-BM-16
[7] = target: Lcp1; details: MAPPIT configuration: N-N; pair source set: DPIM
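Note: HEK293T cells with Epo stimulation, STAT-responsive firefly luciferase reporter, fold induction versus unstimulated cells divided by the larger fold induction of two negative controls lacking either bait or prey.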

B1: Clp (protein)
chain: MDILLANVSGLQFKAERDLIEQVGAIPLPFYGMDKSIAAVCNFITRNGQECDKGSACPFRHIRGDRTIVCKHWLRGLCKKGDQCEFLHEYDMTKMPECYFYSRFNACHNKECPFLHIDPQSKVKDCPWYKRGFCRHGPHCRHQHLRRVLCMDYLAGFCPEGPSCKHMHPHFELPPLAELGKDQLHKKLPTCHYCGELGHKANSCKQYVGSLEHRNNINAMDHSGGHSGGYSGHSGHIEGADDMQSNHHSQPHGPGFVKVPTPLEEITCYKCGNKGHYANKCPKGHLAFLSNQHSHK
B1 was tested, and the MAPPIT interaction score [1] was -0.085.

B2: Pfdn5 (protein)
chain: MAATPSAPAKSEMIDLTKLSPEQLIQIKQEFEQEITNVQDSLSTLHGCQAKYAGSKEALGTFQPNWENRQILVPLTSSMYVPGRVKDLNRFVIDIGTGYYIEKDLEGSKDYFKRRVEYVQEQIEKIEKIHLQKTRFYNSVMSVLEMKQAAAAKLQSQQQSQPAVTQSS
In the case of B2, the MAPPIT interaction score [1] is reported as -0.0979 and the MAPPIT interaction score [2] is reported as 5.87 (active).

B3: Cpn (protein)
chain: MEPGTIPSPVSAPVAAPVTPSAVAAPVQVVSPAAVAPAPAAPIAVTPVAPPPTLASVQPATVTIPAPAPIAAASVAPVASVAPPVVAAPTPPAASPVSTPPVAVAQIPVAVSAPVAPPVAATPTPVAPIPVAAPVIATPPVAASAPTPAAVTPVVSPVIATPPVVPANTTVPVAAPVAAVPAAVPVVAPVLAPAVAPAVAPVVAETPAPPPVAEIPVATIPECVAPLIPEVSVVATKPLAAAEPVVVAPPATETPVVAPAAASPHVSVAPAVETAVVAPVSASTEPPVAAATLTTAPETPALAPVVAESQVAANTVVATPPTPAPEPETIAPPVVAETPEVASVAVAETTPPVVPPVAAESIPAPVVATTPVPATLAVTDPDVTASAVPELPPVIAPSPVPSAVAETPVDLAPPVLPPVAAEPVPAVVAEETPETPAPASAPVTIAALDIPEVAPVIAAPSDAPAEAPSAAAPIVSTPPTTASVPETTAPPAAVPTEPIDVSVLSEAAIETPVAPPVEVTTEVAVADVAPPEAAADLIIEPVEPPAPIPDLLEQTTSVPAVEAAESTSSPIPETSLPPPNEAVASPEVAVAPITAPEPIPEPEPSLATPTEPIPVEAPVVIQEAVDAVEVPVTETSTSIPETTVEYPVAEKVLDPAITEAPVTTQEPDVANINDGAPATEITTPAVEIVTAAAEVSDTAIPLIDPPVPQEIAVAEIPETETKPAEVIVEQSTIPIEAPVPEVSKYAEPVISEAPAAEVPITAGDNPDNTSVGISEVVPTIAEKAVEEVPTSEIPEQSSSPSDSVPVAKITPLLRDLQTTDVSLLAIAATLDAIGEKLKDQKARNQQVMDRLCEIEKILGPPKSN
B3 was tested, and the MAPPIT interaction score [3] was 0.293.

B4: CG33108 (protein)
chain: MSNISSVAPPPPPPPMIVTPSTPATTKERPVGDNITTDECTWACEYPEVQKGCYLSRVCQYTPPKHCQYYSVNSIVQVGPTCGLVALSMLLGGSPTADDLLKDAIDQEYTLNGELFSAQYLFELTRKHMPGPAACQLHVGPLDCKKVKELLKAGGCLLVPYDADVNHAPCVKNGHRAHWALIVGYLVDTQDRFYVLARHGKSRNLAVWPLDTLSQSNENLKEFAQPKGYPDDEFLLPPGGIGGSLGLNERCILVNGLPKQVIHVRWS
B4 gave an MAPPIT interaction score ([4]; MAPPIT configuration: N-C) of 1.24 and an MAPPIT interaction score ([4]; MAPPIT configuration: N-N) of -0.128.

B5: bys (protein)
chain: MGKPKKANVATIKNVNLEKQITEGRVAKNKNKDKVKLRAEESANIDARSSQKILAAAKLQQLELDEENFPSLVTVKKVNFSLNDGHVKEDEEVNETDLMADLDMDEDDVAAFERFQQPAQEGKRTLHLSKMIMQKIQEKEADIHTKISDEGSLKIEEIDPKVKEMYEGVRDVLKRYRSGKIPKAFKIIPKLRNWEQILFITEPHNWSAAAMFQGTRIFCSVLSQAMAQRFYNLVLLPRVRDDLCEYKKLNMHLYNALKRALFKPAAFMKGIILPLLEGGDCTLREAIIFGSVVARSSIPVLHSSACLLKICEMAYSGANSIFIRYFLDKRYALPYRVVDAAVFHFLRFENDKRELPVLWHQSLLTFAQRYKNDISSEQRDALLQLLKKKSHFKITPDVRRELQAASCRDVEMMETDNGLAGQPAKMYTDADVEYEG
In the case of B5, the MAPPIT interaction score [5] is reported as 1.68.

B6: Lac (protein)
chain: MWRPSISNCVWSTLLLAIFVQQTLAQRTPTISYITQEQIKDIGGTVEFDCSVQYAKEYNVLFLKTDSDPVFLSTGSTLVIKDSRFSLRYDPNSSTYKLQIKDIQETDAGTYTCQVVISTVHKVSAEVKLSVRRPPVISDNSTQSVVASEGSEVQMECYASGYPTPTITWRRENNAILPTDSATYVGNTLRIKSVKKEDRGTYYCVADNGVSKGDRRNINVEVEFAPVITVPRPRLGQALQYDMDLECHIEAYPPPAIVWTKDDIQLANNQHYSISHFATADEYTDSTLRVITVEKRQYGDYVCKATNRFGEAEARVNLFETIIPVCPPACGQAYIAGAEDVSATSFALVGILAALLFAR
Binder B6 has an MAPPIT interaction score ([6]; MAPPIT configuration: N-C) of -0.593 and an MAPPIT interaction score ([6]; MAPPIT configuration: N-N) of -0.017.

B7: B52 (protein)
chain: MVGSRVYVGGLPYGVRERDLERFFKGYGRTRDILIKNGYGFVEFEDYRDADDAVYELNGKELLGERVVVEPARGTARGSNRDRYDDRYGGRRGGGGGRYNEKNKNSRSSSRYGPPLRTEYRLIVENLSSRVSWQDLKDYMRQAGEVTYADAHKQRRNEGVVEFASLSDMKTAIEKLDDTELNGRRIHLVEDRRGGRSGGGGGSGRGRSRSSSSRSRSRSRRRSRSRRSSHSRSKSRSRSKSRGGRSKSKSPVKSRSRSRSRSNKSRDVSKSKSKSHSRTRSRSPKRERDSRSRSRSVSKRESRSRSRSKSIHRDSRSRPPTVSFKSSFYKFTTMPFFCSDRSASAENKSRSRSRSRSASPKNGNASPDRNNESMDD
B7 was tested, and the MAPPIT interaction score [7] was -0.142.
